Laboratory results: PubChem BioAssay AID463213 (Sanford-Burnham Center for Chemical Genomics, 2010)
The whole screen tested about 7,400 compounds, of which about 4,100 (55%) were called active. So high a share suggests a set chosen from earlier hits. These entries were drawn from the full list. Unmarked numbers belong to inactive results.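 How the source made its calls: active means inhibition of yeast growth at or above a set limit in either of two repeat tests at 20 µM; inactive means the rest.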

assay: tim10-1 ts yeast growth inhibition, retested – single concentration, luminescence, S. cerevisiae, confirmation (AID 463213);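 further: tim10-1 mutant grown at permissive 25 °C to find synthetic lethal compounds; 0% = DMSO yeast wells and 100% = medium wells without yeast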; settings: S. cerevisiae tim10-1 ts strain growth, BacTiter-Glo, 24 h; at 20 µM; stronger effect = higher value

Compound	inhibition
C=CS(=O)c1sc(Cl)c(N2CCOCC2)c1[N+](=O)[O-] (stereo unspecified)	83.8% (active)
COc1ccc(N2C(=O)CC(Sc3n[nH]c(-c4ccc(C)cc4)n3)C2=O)cc1 (stereo unspecified)	24.7%
O=C(NC1CCCCC1)c1ccc(-c2ccc(Cl)cc2)o1	39% (active)
Cc1nc(-c2ccc(Cl)cc2)sc1C(=O)CBr	55.2% (active)
CCOC(=O)c1ccccc1CN1C(=O)c2ccccc2S1(=O)=O	17.6%
O=C1C=CC(=O)N1c1ccc(N2CCCCC2)cc1	92.6% (active)
O=C1/C(=C\c2ccccc2Cl)SC(=S)N1CCC(=O)N1CCCc2ccccc21	27.6%
Cc1cccc(N=Nc2c(O)[nH]c3ccc(F)cc23)c1	51.5% (active)
COc1ccc(OC)c(-c2c(=O)n(OCc3ccccc3Br)c3ccccc3[n+]2[O-])c1	24.3%
O=C(Nc1ccccc1)c1nnsc1S(=O)(=O)c1ccc(Cl)cc1	85.3% (active)
CCn1c(/C=C/c2ccc([N+](=O)[O-])o2)nc2ccccc2c1=O	45.9% (active)
CCc1nn(CCCC(=O)Nc2ccc(C)cc2C)c(=O)c2cc3occc3n12	-8.95%
O=C(Nc1ccc(Br)cn1)c1ccc([N+](=O)[O-])o1	59.5% (active)
O=C(/C=C/c1cccs1)c1cc(Cl)ccc1OC(=O)N1CCOCC1	48.5% (active)
CCc1cccc(CC)c1NC(=S)NCc1ccc2[nH]c(C)cc2c1	35.8% (active)
Cc1ccc(S/C(=N\S(=O)(=O)c2ccc(Cl)cc2)c2ccccc2)cc1	35.6% (active)
Cc1ccc(-c2ccc(/C=C(\C#N)C(N)=S)o2)c([N+](=O)[O-])c1	48.3% (active)
COc1ccc(N2CCN(C(=O)CCSCc3ccccc3F)CC2)cc1	16.8%
CN(C(=O)COc1nnc(-c2cccs2)c(-c2cccs2)n1)c1ccccc1	17%
COc1ccc2c(c1)c(C(=O)N/N=C/c1cccs1)c(C)n2C	28.8%
Cc1ccc(OS(=O)Nc2cccc3nccnc23)cc1 (stereo unspecified)	25.4%

Compound	inhibition
O=C(CCCN1C(=O)/C(=C/c2ccccc2)SC1=S)Nc1ccc(O)cc1	28.7% (active)
N/C(=N\OC(=O)CC1CCCCC1)c1ccccc1	47.9% (active)
CS(=O)(=O)c1sc2nc(-c3ccccc3)cc(-c3ccccc3)c2c1N	33.8% (active)
O=C(NCc1ccco1)c1cccn2c(=O)c3c4c(sc3nc12)CCCC4	42.4% (active)
Cn1c(-c2sccc2OCc2cccc(C(F)(F)F)c2)n[nH]c1=S	25.1%
Cc1cccc(NC(=S)N2CCC(c3nc4ccccc4s3)CC2)c1	30.5%
Cc1[nH][nH]c(=O)c1C(c1ccc(-c2ccc(Cl)cc2)o1)c1c(C)[nH][nH]c1=O	29%
Cc1ccc(/C(N)=N/OC(=O)COc2ccc(Cl)c(C)c2)cc1	29.1%
Cc1oc2cc(Br)c(O)c(Br)c2c1C(=O)c1ccccc1	36.2% (active)
COc1ccc(NC(=O)c2cc3nc(-c4ccccc4)cc(C)n3n2)cc1OC	33.3% (active)
CC(C)CC(=O)NC(=S)Nc1ccc(F)cc1F	24.9%
Cc1ccc(Oc2cnn(-c3ccccc3)c(=O)c2Br)cc1	41.2% (active)
CCCCC(=O)Nc1nc(C)c(-c2csc(Nc3ccc(Cl)cc3)n2)s1	31% (active)
O=C1c2cccc3c([N+](=O)[O-])ccc(c23)C(=O)N1CC1CCCO1 (stereo unspecified)	46.5% (active)
CNC(C)C#Cc1ccc2sc3cc(OC)c(OC)cc3c(=O)c2c1 (stereo unspecified)	31.8% (active)
O=C1c2ccccc2S(=O)(=O)N1CC(O)Cn1c2ccccc2c2ccccc21 (stereo unspecified)	51.1% (active)
NC(=O)c1sc2nc3c(c(-c4ccccc4)c2c1N)CCC3	19.1%
O=C(Nc1ccccc1Cl)/C(Cl)=C(\Cl)S(=O)c1ccccc1 (stereo unspecified)	55% (active)
CSc1nnc(NC(=O)c2nc(S(=O)(=O)Cc3ccc(C)cc3)ncc2Cl)s1	-0.5%
Fc1ccccc1/C=C1\CCCC2=C1Nc1ncnn1C2c1ccccc1F (stereo unspecified)	30.5% (active)
